Among the data in PubChem BioAssay AID1347426 (Functional Genomics Laboratory (NCATS/FGL), 2020) are median seed-adjusted z-score values, retold here.

In all, about 31,000 sequences went through this assay and about 1,400 (4.5%) were called active. The entries come from a sample that favours actives as a whole. Unmarked numbers belong to inactive results.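 The calls were made as follows: active = median seed-adjusted z-score above 1 or below -1; inactive = the rest.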

A short description of the assay: Novel Modifiers of Survival Motor Neuron (SMN) Protein: Gene Identification via Genome-wide siRNA Screen.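 Also: luminescence tracks full-length SMN protein made from the SMN2 reporter.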 The note with it: HEK293T SMN2-luciferase reporter, siRNA knockdown, 72 h; actives lie on both sides. The method, boiled down:
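Each of three siRNAs per gene is reverse-transfected (1 pmol) into reporter HEK293T cells whose luciferase output tracks SMN protein level. After 72 h culture, ONE-Glo luminescence is control-normalized, log10-transformed and MAD-standardized; Common Seed Analysis deprioritizes seed-driven hits.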
As to CAGUAUCCAUGGUGAUCUATT against ZP2, the median seed-adjusted z-score was 0.0455.
In the case of ACGCAACCCUCAACAGCUCTT against UTS2R, the median seed-adjusted z-score was 0.0819.
As for CUCUGUGAAUUUGAAAUCATT against SNED1, the figure is 0.148; as for CAAUCACUCAGGAACAAAUTT against CHMP6, -1.81 (active); as for AGGUCUUUCCCAACGAGGATT against UBE2S, 0.348.
CUGUCAAUGUUAUUACUCUTT against TSG101: the median seed-adjusted z-score was 1.48 (active).
Turning to GAACCUCUAUUGUGGACAATT against TMEM1, the median seed-adjusted z-score is -0.191.
Consider GAAGGAGACUAAUGAGCAATT against FGD4, for which the median seed-adjusted z-score is -0.0017.
As for GUAGCUUGCUACUCCAGAATT against POLR2D, the figure is -3.79 (active); as for CCAGUCACUGCAUAACAUUTT against PSMD9, 0.266; as for GCAUGAACUGAAACCCAAUTT against SMURF1, -1.4 (active).
Consider GAAUCAGAAUACGUAGGAATT against PCDHA2, for which the median seed-adjusted z-score is 0.803.
As for GAAAAUCACCAAAACAUACTT against WHSC1, the figure is 1.17 (active).
As for GAGCCUCUAUUAAUGGACATT against RASSF6, the median seed-adjusted z-score was -0.592.
On to CCAUUGAUGGAGUCAGAUUTT against POLD2, for which the median seed-adjusted z-score was 0.97.
Turning to GGCAGGAGGUUUAAGAAGUTT against PPP3R2, the median seed-adjusted z-score is -0.143.
With CUUCCUUCGUCUUCACCUATT against FOS, the median seed-adjusted z-score is 0.343.
Take GCAAGACCUAAGCAAACUATT against BXDC1: the median seed-adjusted z-score is 0.173.
Take GAGUGGACUGUGGAAGAUATT against RCOR1: the median seed-adjusted z-score is -1.13 (active).
As for CAAGAUCUAUGAUAAGGAUTT against GUCA1B, the figure is 0.
In the case of CAACCAAUAUAGAACUUCATT against RBBP5, the median seed-adjusted z-score was 0.169.
As for ACACCCGCGUGUCUGAUUATT against PPAP2C, the figure is -1.12 (active); as for GCCUUAUUGUUACAUGGUUTT against SLC19A2, -0.679; as for GAAGGGAAAUGAGUACCGATT against TRIM68, -0.628.
On to GCAUUAAUAACAUUACGUUTT against ZNF236, for which the median seed-adjusted z-score was 0.683.
Take AGUCAAGAACAAUACCCAATT against SNRPD2: the median seed-adjusted z-score is -0.849.
Take UGAAAAACAUUAACAAGCATT against RNASE7: the median seed-adjusted z-score was 1.07 (active).
As for GAAUGGUCGUGGAUUCACATT against MAPKAPK5, the median seed-adjusted z-score is 0.489.
On to GGAGUUCAUCAAUAUGAAUTT against MLF1, for which the median seed-adjusted z-score is 0.258.
For CGGUCUCACCUGCACCAAATT against SSPO, the median seed-adjusted z-score is 0.397.
In the case of CCUGUUUCCGUGAAGAAAATT against CXCR4, the median seed-adjusted z-score was -0.347.
With GAAUUACUCUGCCUCUAAATT against TAF7, the median seed-adjusted z-score is -0.593.
Regarding CUACAAGCAUCGAUAGUAATT against EIF4G3, the median seed-adjusted z-score is -0.0562.
CGGCUUGAAUUUGAUCUAUTT against AASDHPPT: the median seed-adjusted z-score was 0.64.
GUCUUAGAAUGUGAACGUATT against CCNL1: the median seed-adjusted z-score is -1.26 (active).
Consider CAACAUAUCUGCACAGGUATT against FLVCR2, for which the median seed-adjusted z-score is -0.336.
Regarding GGUCAACAAUGCUUAUGCATT against DHRS1, the median seed-adjusted z-score was 0.
As for GCAUGCUCAUGGGUUACAATT against ZNF451, the figure is 0; as for ACUUUGUCCGUGUGUCUUATT against SLC30A3, -1.26 (active).
As for GGUACAUCAUGAUAGAACATT against ABCD2, the figure is -0.102.
GGUUCAAUGGAAAAGGGAATT against DLX6: the median seed-adjusted z-score was 0.0275.
On to CACUAAACGAGGAUUCCUATT against YWHAH, for which the median seed-adjusted z-score is -0.125.
As for CCAUGAUCCUGUGGAUAAATT against HNRNPA2B1, the figure is 1.33 (active); as for GGACCUUUUUGUUAAGUCATT against RASD1, 0.674.
On to GUAAGCAUUUUAAUUCCAATT against CLCA3, for which the median seed-adjusted z-score was 0.424.
As to GGUGCAAUCAGAUAACAUATT against PPAPDC1A, the median seed-adjusted z-score is 0.634.
As for GGGAAGUGGUAAAUAAAGATT against MCM7, the median seed-adjusted z-score is 0.0993.
As for CCGAUUCGGUCACCAAGUATT against MYO1F, the median seed-adjusted z-score was 0.103.
In the case of GCAACGAUGUUGCCUGGAATT against GPX1, the median seed-adjusted z-score is -0.0529.
As to CCUUGACCAUGAAAAAGAATT against ZNF704, the median seed-adjusted z-score was -0.15.
As for CUCCAUUCCUGGUAUAGAATT against XRCC5, the median seed-adjusted z-score was -1.11 (active).
Regarding AGCUCACCAGAGAAAUUUUTT against CHDH, the median seed-adjusted z-score was 0.0241.
On to CCACCACAGAUUUUCCUAUTT against CD300A, for which the median seed-adjusted z-score is -0.414.
As for GCACUGUCUACAUCCCUGATT against RHCG, the figure is 0.375; as for UGCUGACCUCGUUACCUUUTT against UCP3, 1.23 (active).
As for CGCAAAAAGGCAGACGAAATT against DUX5, the figure is -0.295.
As for GCUCAUGGUUGAUGAUUCUTT against RABGGTA, the figure is -0.0601; as for ACAUCGUUGUGGUCAAGGUTT against ADAMTS15, 0.765; as for CCACGGUGAUAACAGACAUTT against ALDH8A1, 0.0628.
CGUAUACUAUUAUCACGUUTT against ATP6V0A1: the median seed-adjusted z-score is 0.103.
GAGUUUUUAUGGACUCUCATT against GRIK4: the median seed-adjusted z-score is 0.249.
As for GUGUAUUACCUGAGAAUCATT against CYP24A1, the figure is 0.136; as for AGAGCGACCUCACCACCAATT against RAB1B, 1.55 (active); as for GGAUUAUUCCUACCUAAUUTT against CDYL2, -0.379.
As to AGGUAGAAGAAAUGCAAUATT against PKIA, the median seed-adjusted z-score is 0.533.
As for GGAGCACAGAAUACCGGAATT against C3orf64, the figure is 0.0771.
As for CUAAGGAAGUAGUUGAUUATT against HADHB, the figure is -0.188; as for GAGGUGAACUGGAAGCGAATT against MBOAT1, -1.22 (active).
Turning to CGGUUCCUUUAUUACCAAATT against TNFRSF21, the median seed-adjusted z-score was 0.225.
For GGUGGUACAAGAGAACGAATT against JARID2, the median seed-adjusted z-score is 0.115.
In the case of CAUGUACUAUUUUCAGUAUTT against SETD8, the median seed-adjusted z-score was -1.52 (active).
As for GCCCACUGACCAUACCUCATT against NAT6, the figure is -0.327.
As for GGCCUUUAGUUAUAAAGGATT against TIMM8A, the figure is 0.173; as for GGAUGUCUCAUUACACCAUTT against TGFBR3, 0.285.
CCUCGUCCGUAGUCUCCUUTT against ADRB1: the median seed-adjusted z-score is 1.06 (active).
CUGCUCUAAUUACACCGUATT against CILP: the median seed-adjusted z-score is 0.0436.
As for CUAUGGACCAGUCAAAUAATT against NDUFB7, the figure is -0.379.
Consider GCGACUUCAUGAUAGCAUATT against CAMK2D, for which the median seed-adjusted z-score is 0.0676.
Turning to AAGCACAACUUGACCGUGATT against USP20, the median seed-adjusted z-score is -0.369.
In the case of CAGUGAGAGUUUCAUCUUUTT against PKD1L2, the median seed-adjusted z-score was -1.17 (active).
Turning to CGUACAUCCAGUGACCCUATT against MTMR4, the median seed-adjusted z-score is -0.735.
As for CCCUAUCAGUCCAAUGGAATT against PRDM4, the figure is 0.0804.
In the case of GAGCUAGCGAAUAACCUUATT against DDX42, the median seed-adjusted z-score is -2.13 (active).
GCUUUGAGAUUUUCGAGGATT against MYO1B: the median seed-adjusted z-score was 0.903.
As for GGAGUUUGAGGUAUACCUATT against IL6, the figure is -0.436; as for ACUCAACUCUGAUACUCCATT against DMRTC2, 0.
As for GGACGAGAGAUGUACAUUATT against CNGA1, the figure is -1.08 (active); as for CUCCUAUAAGAAAUCAAUATT against FLVCR1, 0.197; as for GCGAUAUUAUCAUACUGGATT against ZNF470, -1.26 (active).
For GGUAAAAUCAAGUACCAUATT against TIGD2, the median seed-adjusted z-score is -0.13.
Consider GGAACAUUCCGACCUACAATT against PTDSS2, for which the median seed-adjusted z-score was 0.0941.
As to GCAAAUUGAUGAACCGGUUTT against CEP135, the median seed-adjusted z-score was -0.2.
As for GGAGUAUAUUGAGUAUGGATT against CNOT1, the figure is 1.2 (active); as for GGAGAAAAACUAUAUGAAUTT against ZNF585B, 0.158; as for CGUCCAUGUUUAUCUACAATT against ENTPD2, 0.0319.
For AGGGCUUGUUUGACAACUUTT against CHTF18, the median seed-adjusted z-score is 0.371.
Regarding CGAUGGUUGACAAUCCAGATT against NDUFS5, the median seed-adjusted z-score was -1.35 (active).
For the sequence GGUUAUACUCGGGCAGAGATT against NDUFS5, the median seed-adjusted z-score is -1.35 (active).
Regarding GGAUGCACCACAUCUAGUATT against RPS6KA3, the median seed-adjusted z-score was -0.0233.
As to GGCAAAAUCUGGACACCAUTT against TFAP4, the median seed-adjusted z-score was -0.0515.
For the sequence CUAUGGGUAUGACUACUUUTT against BPHL, the median seed-adjusted z-score was -0.161.
For the sequence CCAAGACUCCAACCAUUUUTT against IKZF4, the median seed-adjusted z-score is -0.426.
As for GAACGUACUCUUGCUUAUATT against ATP6V1D, the figure is 0.594; as for CCCUCUAACUGCUCGGAUATT against DNASE2, -1.23 (active); as for GACCCACUCUUGAAAGACATT against ZNF304, -0.44.
Consider CUCUACACCGUGUACAUCATT against CHRM4, for which the median seed-adjusted z-score is -0.856.
Turning to GGGACAAGUUCGUCAUCUUTT against CRYAA, the median seed-adjusted z-score was -1.03 (active).
As for CCUAUUCACUUUACACUGUTT against AKR7A2, the figure is 0.192; as for GAUGCUAUGGAAUACCAUATT against METTL4, 0.244.
